According to PubChem BioAssay (NCATS):
Inconclusive results are not listed. The source made the active and inactive calls. Calls come from the whole dose curve; as a rule, active = well fitted cell-killing curve with a large enough effect; inconclusive = small, poorly fitted or top-dose-only effect, or effect the other way; inactive = flat fitted curve, though single readings scatter.

Columns and labels:
Assay in all cases: Primary qHTS to identify gynecologic anti-cancer compounds using libraries of approved drugs and bioactive compounds (AID 1345084); note: nearly all actives have a fitted effect of over 55% in size
Conditions in all cases: Gynecologic cancer cell panel viability, ATPlite luminescence, 48 h; series mostly up to 57.5 µM
PA-1 = tested on: PA-1
In short: (§1)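 Five-concentration response, 48 h; readout is ATP-driven luciferase luminescence.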

SKOV3 = tested on: SKOV3
In short: as §1

Tov-21-G = tested on: Tov-21-G
In short: as §1

Tov112D = tested on: Tov112D
In short: as §1
% is set by controls: 0 for no effect and ±100 for the full control effect.

Cc1cc(=O)oc2c(C=O)c(O)ccc12
inactive: Potency (PA-1) | Potency (SKOV3) | Potency (Tov-21-G) | Potency (Tov112D)

CCOc1cc(C)c(Cl)cc1S(=O)(=O)n1cnc2ccccc21
inactive: Potency (PA-1) | Potency (SKOV3) | Potency (Tov-21-G) | Potency (Tov112D)

C[C@@H](O)[C@H](NC(=O)c1ccc(C#Cc2ccc(CN3CCOCC3)cc2)cc1)C(=O)NO
inactive: Potency (PA-1) | Potency (SKOV3) | Potency (Tov-21-G) | Potency (Tov112D)

OC[C@H]1O[C@@H](Oc2cc(O)c3c(c2)O[C@@H](c2ccc(O)cc2)[C@H](O)C3)[C@H](O)[C@@H](O)[C@@H]1O
inactive: Potency (PA-1) | Potency (SKOV3) | Potency (Tov-21-G) | Potency (Tov112D)

Cc1cn(C2C=CC(CO)O2)c(=O)[nH]c1=O (stereo unspecified)
inactive: Potency (PA-1) | Potency (SKOV3) | Potency (Tov-21-G) | Potency (Tov112D)

CC(=O)N[C@H]1[C@H](O[C@H]2CC[C@@]3(C)C(CC[C@]4(C)C3CC=C3[C@@H]5CC(C)(C)CC[C@]5(C(=O)OC5OCC(O)C(O)C5O)CC[C@]34C)C2(C)C)O[C@H](COC2OC(C)C(O)C(OC3OC(C)C(O)C(O)C3O)C2O)[C@@H](O)[C@@H]1O (stereo partly specified)
inactive: activity change, negative = cytotoxicity (PA-1) 5.97% [at 11.6 µM] | activity change, negative = cytotoxicity (SKOV3) 2.42% [at 11.6 µM] | activity change, negative = cytotoxicity (Tov-21-G) 2.63% [at 11.6 µM] | activity change, negative = cytotoxicity (Tov112D) 7.32% [at 11.6 µM]

CC1(C)CCCC2(C)C1CC=C1C(=O)OC(O)C12O (stereo unspecified)
inactive: Potency (PA-1) | Potency (SKOV3) | Potency (Tov-21-G) | Potency (Tov112D)

CC(=O)CC1CCC(C(C)C(=O)OCC(O)CO)O1 (stereo unspecified)
inactive: Potency (PA-1) | Potency (SKOV3) | Potency (Tov-21-G) | Potency (Tov112D)

COC(=O)N(C)c1c(N)nc(-c2nn(Cc3ccccc3F)c3ncccc23)nc1N
inactive: Potency (PA-1) | Potency (SKOV3) | Potency (Tov-21-G) | Potency (Tov112D)
